This assay concerns the target Tumor necrosis factor receptor superfamily member 10B (Homo sapiens) (UniProt O14763). The assay is described as follows: caspase-8 TRAIL sensitization, hit retest, confirmation, cell-based, NB7+caspase-8, with/without TRAIL, luminescence panel (AID 651596). Conditions: NB7 neuroblastoma + caspase-8, TRAIL sensitization, luminescence viability, with TRAIL, mean of runs, at 10 µM, stronger effect = higher value; in the data active = activity above about 50%; inactive = the rest.
Tumor necrosis factor receptor superfamily member 10B (Homo sapiens), sequence (O14763 whole entry, looked up): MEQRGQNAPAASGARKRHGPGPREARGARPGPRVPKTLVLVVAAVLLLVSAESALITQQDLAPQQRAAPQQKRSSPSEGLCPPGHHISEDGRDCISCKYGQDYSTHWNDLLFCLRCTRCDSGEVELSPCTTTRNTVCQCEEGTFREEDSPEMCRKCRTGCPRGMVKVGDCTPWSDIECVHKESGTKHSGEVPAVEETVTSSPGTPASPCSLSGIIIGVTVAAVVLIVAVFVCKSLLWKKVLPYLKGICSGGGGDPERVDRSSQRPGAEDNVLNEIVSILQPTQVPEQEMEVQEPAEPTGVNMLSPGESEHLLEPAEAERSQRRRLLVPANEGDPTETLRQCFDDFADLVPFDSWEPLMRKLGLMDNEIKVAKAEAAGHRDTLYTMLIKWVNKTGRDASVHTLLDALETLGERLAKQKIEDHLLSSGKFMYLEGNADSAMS
For the compound `Cn1c(-c2ccccc2)c(C(=O)CCl)c2ccccc21`, the activity came out at 99.2%.
For `CCOC(=O)c1cccc(NC(=O)/C=C/c2ccc3c(c2)OCO3)c1` the value was 78.9%; for `COc1ccc(C2C(C(=O)N3CCN(c4ccccc4)CC3)c3ccccc3C(=O)N2C)cc1OC` (centres undefined), 71.8%; for `CCc1ccc(-c2cc(C(=O)N/N=C/c3c[nH]c4ccccc34)[nH]n2)cc1`, 41.6%.
On to `Cn1sc(NC(=O)c2ccc(Cl)cc2)nc1=O`, for which the activity is 68.4%.
Consider `CS(=O)(=O)Nc1cccc(NC(=O)C2Cc3c(-c4ccco4)ccnc3O2)c1` (centres undefined), for which the activity worked out at 35.7%.
With `COc1ccc(OC)c2sc(N(CCN(C)C)C(=O)/C=C/c3cccs3)nc12` the figure was 95.2%; with `COc1cccc(NC(=O)Nc2ccc3c(c2)nc(C)n3C)c1`, 83.7%.
For the compound `O=C(Nc1nc(=O)c2ccccc2s1)c1ccc(Cl)cc1`, the activity is 66.1%.
With `CCCCCCCCCCCCCCCC[N+](C)(C)Cc1ccc(F)cc1` the figure was 80.7%; with `O=C(NCCc1cccc(Cl)c1)c1ccc2c(c1)OCO2`, 47.7%; with `Cc1nc(-c2ccc(NC(=O)c3ccccc3)cc2)cs1`, 80.8%.
In the case of `Cc1ccc(-c2cnc3cc(C)nn3c2)cc1`, the activity is 73.9%.
With `COC(=O)c1ccccc1NC(=O)c1nc(S(=O)(=O)Cc2ccccc2)ncc1Cl` the figure was 84.1%; with `CCN1CCCC1CNC(=O)c1ccc2c(c1)NC(=O)/C(=C\c1ccc(C)cc1)S2` (centres undefined), 89.7%; with `COc1ccc(Oc2c(Cl)cnn(-c3ccccc3)c2=O)cc1`, 98.4%.
Take `CC(NC(=O)CCl)c1ccc(Cl)c(Cl)c1` (centres undefined): the activity is 51%.
Regarding `COc1ccc(/C=C/c2nc3ccccc3n2Cc2ccccc2OC)cc1`, the activity came to 78.5%.
For `CCOC(=O)c1ccc(NC(=O)c2nc[nH]c2C(=O)NCCNC(=O)c2[nH]cnc2C(=O)Nc2ccc(C(=O)OCC)cc2)cc1` the value was 99.4%.

The record behind these values is PubChem BioAssay.
